Among all 2,300 compounds or so, about 430 (19%) were called active.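 Rule for the calls: active = remaining agonist calcium response no higher than 100% minus 3 SD of agonist-only control wells, with starting fluorescence near control levels; inactive = the rest.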 Only a sample is shown.

Mas-related G-protein coupled receptor member X1 (Homo sapiens), sequence (Q96LB2 whole entry, looked up): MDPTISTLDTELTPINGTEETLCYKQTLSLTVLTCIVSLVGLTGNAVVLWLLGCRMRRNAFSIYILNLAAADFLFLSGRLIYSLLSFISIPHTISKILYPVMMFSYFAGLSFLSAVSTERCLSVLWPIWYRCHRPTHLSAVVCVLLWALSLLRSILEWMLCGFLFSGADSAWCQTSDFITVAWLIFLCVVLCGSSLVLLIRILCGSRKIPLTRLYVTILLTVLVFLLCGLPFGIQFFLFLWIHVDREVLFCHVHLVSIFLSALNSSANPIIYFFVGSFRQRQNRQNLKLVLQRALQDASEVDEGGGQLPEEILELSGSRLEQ

The experiment has as its target Mas-related G-protein coupled receptor member X1 (Homo sapiens) (UniProt Q96LB2). Put plainly: blockers of BAM8-22 MrgX1 calcium response – HEK293 cells, Fluo-4 calcium flux, confirmation (AID 602420). The note with it: MrgX1-HEK293, BAM8-22 calcium flux, at 10 µM; active compounds read low.
For `COc1ccc(C(=O)NC2CCCc3c2cnn3-c2cccc(C)c2C)c(OC)n1` (stereo not drawn), the remaining BAM8-22 calcium response % of control (active compounds read low) is 28.5% (active). Take `COc1ccc(S(=O)(=O)N2CCN(C(=O)NC3CCCCC3)CC2)cc1`: the remaining BAM8-22 calcium response % of control (active compounds read low) entry is “inactive”. The same measure for `O=C(Cc1nc2ccccc2[nH]c1=O)c1ccc(Cl)cc1`: 64.3% (active); for `c1ccc(-c2[nH]ncc2-c2nc3ccccc3[nH]2)cc1`: “inactive”; for `COc1ccccc1Oc1nc(-c2cccnc2)nc2ccccc12`: “inactive”. The result for `O=C1CCCc2c1nc(-c1cccc(Cl)c1)n2O` reads “inactive”. The same measure for `O=C(Cc1ccccn1)c1ccc(O)cc1O`: 77.8% (active). Consider `CN(C)CCn1c(=S)[nH]c2ccc(Cl)cc2c1=O`, for which the remaining BAM8-22 calcium response % of control (active compounds read low) result is “inactive”.

For `CCC1CCCCN1CCNC(=O)c1[nH]c(C)c(C(C)=O)c1C` (stereo not drawn), the remaining BAM8-22 calcium response % of control (active compounds read low) result is “inactive”.

In the case of `COc1ccc([N+](=O)[O-])cc1NC(=O)COC(=O)/C=C/c1ccco1`, the remaining BAM8-22 calcium response % of control (active compounds read low) result was “inactive”. With `CCOC(=O)c1c(NC(=O)CNC2CCCc3ccccc32)sc(C(N)=O)c1C` (stereo not drawn), the remaining BAM8-22 calcium response % of control (active compounds read low) entry is “inactive”. As for `Clc1ccc(C=NC23CN4CN(CN(C4)C2)C3)cc1`, the remaining BAM8-22 calcium response % of control (active compounds read low) entry was “inactive”. On to `CCOC(=O)c1cn(Cc2cccc(C)c2)nn1`, for which the remaining BAM8-22 calcium response % of control (active compounds read low) entry is “inactive”. The result for `Cc1ccc2cc(/C=N/Nc3ccc(C(=O)O)cc3)c(Cl)nc2c1` reads 37.2% (active). The same measure for `O=C(C1CCN(S(=O)(=O)c2cnc[nH]2)CC1)N1CCN(Cc2ccc3c(c2)OCO3)CC1`: “inactive”; for `Cc1ccc(Cc2cnc(N)s2)o1`: “inactive”. The result for `O=C(c1cccs1)C1C(c2ccc(Br)cc2)NC(=S)NC1(O)C(F)(F)F` (stereo not drawn) reads “inactive”; that for `Cc1cc(C)n(CCNC(=O)CC2C(=O)NCCN2Cc2ccc(C)o2)n1` (stereo not drawn), “inactive”.

For the compound `Cc1nc(N2CCN(c3ccccn3)CC2)c2c(C)c(C(=O)Nc3ccc(F)c(Cl)c3)sc2n1`, the remaining BAM8-22 calcium response % of control (active compounds read low) is 70.4% (active). Regarding `COc1ccc(C(=O)CSc2n[nH]c(N)n2)cc1`, the remaining BAM8-22 calcium response % of control (active compounds read low) entry was “inactive”. The result for `O=C(Nc1ccc(Br)cc1F)C1CC(=O)N(C2CCCCC2)C1` (stereo not drawn) reads “inactive”; that for `COc1ccc(C(=O)Nc2c(N)nc(SCC(=O)N3CCC(C)CC3)[nH]c2=O)cc1OC`, 83.1% (active); that for `CN1C(CC(=O)Nc2ccc(Br)cc2)c2ccccc2CC1(C)C` (stereo not drawn), “inactive”. Consider `FC(F)Oc1ccc(NC(=S)NCc2ccco2)cc1Cl`, for which the remaining BAM8-22 calcium response % of control (active compounds read low) entry was “inactive”. Turning to `CCOC(=O)Cc1csc(SCc2cc(=O)oc3cc(O)ccc23)n1`, the remaining BAM8-22 calcium response % of control (active compounds read low) is 85.3% (active). As to `COc1cccc(CNC(=O)C2CCN(S(=O)(=O)c3cccc4cccnc34)CC2)c1`, the remaining BAM8-22 calcium response % of control (active compounds read low) result is “inactive”. Turning to `COC(=O)c1sccc1NS(=O)(=O)c1ccc(F)cc1F`, the remaining BAM8-22 calcium response % of control (active compounds read low) was 80% (active). The same measure for `COC(=O)c1c(NC(=O)c2c(Cl)cnn2C)sc(C)c1C`: “inactive”. Regarding `Cc1cc(Nc2cc(N3CCN(C)CC3)nc(Sc3ccc(NC(=O)C4CC4)cc3)n2)n[nH]1`, the remaining BAM8-22 calcium response % of control (active compounds read low) was 84% (active). The result for `CC(C)(C)n1c(=O)[nH]c2c(c1=O)CCC2` reads “inactive”. The same measure for `O=C(COc1ccc(Cl)cc1)NC(=S)Nc1ccccc1N1CCOCC1`: “inactive”; for `CCOc1ccccc1C1CC(c2ccc(Cl)cc2)Nc2nc(N)nn21` (stereo not drawn): “inactive”.

`Cc1cccc(-n2c(Cc3cc(=O)[nH]c(=O)[nH]3)nnc2SC(C)C)c1`: the remaining BAM8-22 calcium response % of control (active compounds read low) result was “inactive”. For the compound `CCOC(=O)c1c(C)[nH]c(=S)c(C#N)c1-c1ccccc1`, the remaining BAM8-22 calcium response % of control (active compounds read low) entry was “inactive”. The result for `O=C(c1ccc(O)cc1)c1ccc(C(=O)O)c(C(=O)O)c1` reads “inactive”; that for `S=C(NCc1ccc(Cl)cc1)NC12CC3CC(CC(C3)C1)C2`, 68.5% (active); that for `O=C(O)CSC(NC(=O)c1cccnc1)(C(F)(F)F)C(F)(F)F`, “inactive”. The same measure for `CCNC(=O)c1c(O)c2cccc3c2n(c1=O)CC3`: “inactive”; for `COc1cc(C2/C(=C(\O)c3ccc4c(c3)CC(C)O4)C(=O)C(=O)N2Cc2ccco2)ccc1O` (stereo not drawn): “inactive”; for `O=C(CSc1ncccn1)NC(=O)NCc1ccccc1`: “inactive”.

Consider `Cc1cc(Br)ccc1NC(=O)c1cnc(N2CCN(c3ccccn3)CC2)c2ccccc12`, for which the remaining BAM8-22 calcium response % of control (active compounds read low) was 72.4% (active). The same measure for `C=CCSc1nc(Cc2ccc(Cl)cc2)nc2ccccc12`: “inactive”; for `Clc1ccc(-c2nc3ccccn3c2CN2CCSCC2)cc1`: “inactive”. The same measure for `Cc1ccc(C(C(=O)NC2CCCCC2)N(C(=O)c2csnn2)C2CC2)o1` (stereo not drawn): “inactive”. Consider `CCSc1nsc(NC(=O)Nc2cccc(C(C)=O)c2)n1`, for which the remaining BAM8-22 calcium response % of control (active compounds read low) entry was “inactive”. The same measure for `C=CCNC(=O)c1csc(-c2ccccc2)n1`: “inactive”; for `CCOC1CCCCC1NS(=O)(=O)c1ccc(Cl)cc1` (stereo not drawn): “inactive”; for `O=c1cc(CSc2ccccn2)nc(N2CCN(c3ccccc3)CC2)[nH]1`: “inactive”. The result for `CCC(C)c1ccccc1N1CC(C(=O)N2CCN(S(=O)(=O)c3ccc(F)cc3)CC2)CC1=O` (stereo not drawn) reads 84.2% (active); that for `O=C(CSc1nncn1-c1cccnc1)N1CCOCC1`, “inactive”. The result for `O=C(CN1CCN(c2ccccn2)CC1)NC1CCCCC1` reads “inactive”; that for `COCCNC(=O)Nc1ccc2nc(-c3ccco3)c(-c3ccco3)nc2c1`, “inactive”; that for `CCc1cc2c(SCC(=O)Nc3ncc(Cl)c(C)c3Cl)ncnc2s1`, “inactive”. Turning to `Cc1ccc(C(=O)COC(=O)CCN2C(=O)C3C4CC(C(Br)C4Br)C3C2=O)cc1` (stereo not drawn), the remaining BAM8-22 calcium response % of control (active compounds read low) result was “inactive”.

Take `CC(C)NC(=S)Nc1cccc2cnccc12`: the remaining BAM8-22 calcium response % of control (active compounds read low) was 82.2% (active). The result for `C(=N\n1cnnc1)/c1cccnc1` reads “inactive”; that for `O=C(NC1CCCCC1)C1c2ccccc2C(=O)N1Cc1ccco1` (stereo not drawn), “inactive”; that for `O=C(CN1CCN(c2ccc(Cl)cc2)CC1)N1CCCC1`, “inactive”.

These data come from PubChem BioAssay AID602420 (Johns Hopkins Ion Channel Center, 2012).
